Measured values reported in PubChem BioAssay AID2013 (Sanford-Burnham Center for Chemical Genomics, 2009).
Where “and” joins values, the source holds several entries; their conditions need not be identical. Equal entries are not always repeated. Hit rate of the full screen: of about 290,000 compounds, about 370 (0.13%) were called active.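 Rule for the calls: active = spots per cell inhibited over 60%, with over 100 cells counted and total cytoplasm intensity under 500,000; inconclusive = wells with under 100 cells, flagged as likely toxic; inactive = the rest.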 Many of the other results were omitted from the sample, so actives are more common in it than they were. Entries with a potency or affinity are not part of this list.

Target: G-protein coupled receptor 55 (Homo sapiens) (UniProt Q9Y2T6)
Sequence (Q9Y2T6 whole entry, looked up): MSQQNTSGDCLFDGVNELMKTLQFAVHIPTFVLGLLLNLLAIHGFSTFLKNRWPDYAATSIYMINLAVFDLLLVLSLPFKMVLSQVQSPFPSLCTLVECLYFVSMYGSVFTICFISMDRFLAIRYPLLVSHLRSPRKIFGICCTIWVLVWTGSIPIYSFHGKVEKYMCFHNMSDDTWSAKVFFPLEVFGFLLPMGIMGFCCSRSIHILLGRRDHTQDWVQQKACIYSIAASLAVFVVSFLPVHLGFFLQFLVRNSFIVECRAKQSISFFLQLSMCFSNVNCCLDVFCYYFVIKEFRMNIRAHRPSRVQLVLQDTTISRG
Assay: GPR55 antagonists blocking LPI-driven arrestin recruitment, primary screen, imaging, U2OS, beta-arrestin-GFP, LPI agonist (AID 2013);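 note: U2OS cells stably carrying GPR55 and arrestin-GFP stimulated by 5 µM LPI near EC80; imaged beta-arrestin-GFP aggregate spots per cell after agonist stimulation; plate controls were LPI-stimulated DMSO wells for no effect and DMSO wells without LPI for full effect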
Details: U2OS GPR55 beta-arrestin-GFP translocation imaging, LPI antagonism; at 10 µM; stronger effect = higher value

inhibition, inactive:
Cc1ccnc2c(N3C(=O)C4C5c6ccccc6C(c6ccccc65)C4C3=O)cccc12 (configuration not stated) 13.1%, COc1cc(C(=O)NCc2nnc(SCC(=O)Nc3nc4ccccc4s3)o2)cc(OC)c1OC -13.1%, Cc1cc(OCC(=O)Nc2ccc(CN3CCOCC3)cc2)c2c(C)c(C)c(=O)oc2c1 18.4%, CC(C(=O)NCc1cccs1)N1C(=O)c2ccccc2C1=O (configuration not stated) 17.5%, O=C(c1cccc(C(F)(F)F)c1)N1CCN(S(=O)(=O)c2ccc(Cl)s2)CC1 9.8%, O=C(CCC(=O)n1ncc2ccccc21)NCc1ccc(F)cc1 -2.2%, CCCCC1(Cc2ccc([N+](=O)[O-])cc2)C(=O)N(c2ccccc2)N(c2ccccc2)C1=O 51.2%, COc1ccc(C(C)=O)cc1CSc1nnc(Nc2ccc(C)cc2C)s1 1.3%, COc1ccc2c(c1)[nH]c1c(N3CCSCC3)ncnc12 -7.3%, Cc1oc(-c2cccc(Cl)c2)nc1CS(=O)(=O)CC(=O)NCCN1CCOCC1 -0.5%, Cn1nc(-c2ccccn2)nc2c(=O)n(C)c(=O)nc1-2 45.9%, CCn1nc(C)c(/C=N/NC(=O)Cn2nnc(N)n2)c1C -1.9%, CC(c1nnc(SCC(=O)N2CC(=O)Nc3ccccc32)n1Cc1ccccc1)N(C)C (configuration not stated) -4.8%, CCOC(=O)c1c(C)[nH]c(C)c1S(=O)(=O)NCCN1CCN(c2cc(Cl)ccc2C)CC1 11.1%, COc1ccc(Cl)cc1C(=O)NCCN(C)C -0.9%, CC1=CC(C)(C)N2C(=O)C3(NCCc4c3[nH]c3ccccc43)c3cccc1c32 (configuration not stated) 18.2%, COc1ccc(C2c3ccc(O)cc3Oc3ncn(Cc4ccco4)c(=N)c32)cc1OC (configuration not stated) 33%, C=CCOc1c(CNc2cccc(C(=O)O)c2)cccc1OC 4.5%, CCCSc1ccc(-c2nn(-c3ccccc3)cc2/C=C(/C#N)C(=O)NCCCOC)cc1 -5.1%, CCOc1cc(-c2noc(CCC(=O)NCC3CCCO3)n2)ccc1OC (configuration not stated) 0%, O=C(O)CSCC(=O)Nc1ccc(S(=O)(=O)N2CCCCC2)cc1 8.7%, COCCN=C1N[C@@H](c2ccccc2)C(C(=O)OC)=C(C)N1Cc1ccccc1 31.4%, CC(/C=C\c1cccnc1)=C/C(=O)O 13.6% and 11.7%, CCCCN(CC)C(=O)CSc1nc2c(sc(=S)n2-c2ccc(OCC)cc2)c(=O)[nH]1 6.8%, CCC(=O)N1CCc2cc(Br)cc(S(=O)(=O)NCCN3CCCCC3CC)c21 (configuration not stated) 5.4%, CCN1CCN(CCNC(=O)c2ccc(/C=C3/Sc4ccccc4N(Cc4cccc(Cl)c4)C3=O)cc2)CC1 7.6%, COC(=O)c1cc2n3ccccc3c(C)c(-c3ccccc3)c-2c1C(=O)OC 6.5%, CC(C)C(=O)Nc1ccc(N2CCN(c3ccc(F)cc3)CC2)cc1 7.7%, COc1cccc(NC(=O)CN(C)CC(=O)Nc2cccc(C(F)(F)F)c2)c1 -8.3%, CN(C)CCNC(=O)COc1ccc(C23CC4CC(CC(C4)C2)C3)cc1 33.6%, Cc1ccccc1C(=O)NC(=S)NCc1ccccc1 2.5%, Cc1cc(SCC(=O)N/N=C/c2ccc(O)cc2O)nc2ccccc12 13.8%, COC(=O)C1=C(C)OC(N)=C(C#N)C1c1ccccc1F (configuration not stated) 9%, COc1ccc(C2CC(=O)c3cnn(-c4nc(C)cc(C)n4)c3C2)cc1OC (configuration not stated) 6.6%, Cc1ccc(C(=O)Nc2ccccc2N2CCCC2)cc1 -6.2%, Cc1cc(C)c(C(=O)Nc2ccc(S(=O)(=O)Nc3onc(C)c3C)cc2)c(C)c1 4.6%, CN(C)CC(C)(C)CNS(=O)(=O)c1ccc(Cl)s1 2.9%, Cc1ccnc(NC2(C(F)(F)F)N=C(c3ccccc3)NC2=O)c1 (configuration not stated) -6%, COC(=O)C1CCN(C2=C(NS(=O)(=O)c3ccc(Cl)cc3)C(=O)c3ccccc3C2=O)CC1 2%, COc1ccccc1NC(=O)CN1CCN(C2c3ccccc3-c3ccccc32)CC1 59.8%, CC(C)(C)c1ccc(C(=O)Nc2ccc(O)c3c(=O)cc(-c4ccccc4Cl)oc23)cc1 18.3%, COc1ccc(/C=c2\s/c(=C(/C#N)C(=O)NCc3ccco3)n(-c3ccccc3)c2=O)cc1 2.8%, CCOC(=O)c1cc(C#N)c(SC)nc1-c1ccccc1 18%, O=C(N/N=C/c1cccc([N+](=O)[O-])c1)c1cc(-c2ccc3c4c(cccc24)CC3)n[nH]1 -4.6%, Cc1ccc2nc3nc(NCC4CCCO4)c(C(=O)NC4CCCC4)cc3c(=O)n2c1 (configuration not stated) 0.8%, CCOC(=O)c1c(NC(=O)c2cccnc2)sc(C)c1C -12.1%, c1cc2c3c(cccc3c1)C(N1CCCCCC1)=N2 17.5%, CCCCN1C(=O)/C(=C/C=C2\N(C)c3ccccc3C2(C)C)SC1=S 17.2%, CCC(C)n1c(SCC(=O)Nc2cc(C)on2)nc2ccccc2c1=O (configuration not stated) 15.5%, O=C(OCc1nnc(-c2ccccc2)o1)C12CC3CC(CC(Br)(C3)C1)C2 0.4%, O=C1C(=O)c2ccc(-c3ccccc3)cc2-c2ccccc21 -5.5%, CC1NC(=S)N(C2CCCCC2)C1=O (configuration not stated) 2.5%, CCOC(=O)CSc1nc2c(sc(=S)n2-c2ccc(OCC)cc2)c(=O)[nH]1 -5.3%, COc1ccc(N2CCN(S(=O)(=O)c3ccc(Cl)s3)CC2)cc1 -2%

inhibition, active:
CCn1nc([N+](=O)[O-])c2c(-c3nc4ccccc4o3)c(N)n(CCCOC)c2c1=O 98.4%, CC(C(=O)Nc1ccccc1Oc1ccccc1)c1ccccc1 (configuration not stated) 83.2%, Clc1nc(CN2CCCCC2)nc2sc3c(c12)CCCC3 61.4%
